Compound activity as filed in PubChem BioAssay.
MCF10A rereplic: A quantitative high throughput screen for small molecules that induce DNA re-replication in MCF 10a normal breast cells; MCF 10A DNA re-replication, Hoechst nuclear intensity, 48 h; Potency, µM (doses to about 46.1 µM), for the others: top-dose activity, positive = re-replication, actives largely listed as activators; 350,000 compounds, 2.9% hits; AID 624296, 2012; further: % of control where 0% means no effect; nearly all actives have a fitted effect of over 50% in size
KB-V1 MDR tox: qHTS assay for MDR1-selective chemotherapeutics: Primary screen using the drug-selected MDR subline cells KB-V1 | AID 1347076, 2019 | Potency, µM (doses to about 46.1 µM), usual class: cytotoxic | KB-V1 MDR cells viability, CellTiter-Glo, 72 h | 400,000 compounds, 3.4% hits; further: on the % scale 0 is the no-effect control and ±100 the full control effect; nearly all actives have a fitted effect of over 60% in size
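KB-V1 cells (P-gp-expressing MDR subline of KB-3-1) in phenol-red-free DMEM with 10% FBS were exposed to library compounds over a concentration series for 72 h at 37 degrees C. Viability read by CellTiter-Glo luminescence; concentration-effect curves fitted after normalization.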
SW480 rerep: A quantitative high throughput screen for small molecules that induce DNA re-replication in SW480 colon adenocarcinoma cells; SW480 DNA re-replication, Hoechst DNA content imaging, 48 h; Potency, µM (titrated, usually from 46.1 µM), for inactives: at the top dose re-replication activation, hits mostly activators; 340,000 compounds, 1.8% hits; AID 624297, 2012; further: % of control where 0% means no effect; nearly all actives have a fitted effect of over 55% in size
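Quantitative HTS format with DMSO vehicle controls; 48 hr drug incubation at 37 C, then 40 min Hoechst staining and scanning imager measurement at 405 nm excitation.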
RGS4 inh: Inhibitors of Regulator of G Protein Signaling (RGS) 4: qHTS; Regulator of G-protein signaling 4 (Homo sapiens), P49798; Transcreener GDP fluorescence polarization, RGS4-accelerated GTP hydrolysis; Potency, µM (doses to about 114 µM), inactives show top-dose activity change, negative = inhibition, most hits filed as inhibitors; 390,000 compounds, 0.039% hits; AID 504845, 2011; further: on the % scale 0 is the no-effect control and ±100 the full control effect; nearly all actives have a fitted effect of over 75% in size
Target sequence (P49798 whole entry, looked up): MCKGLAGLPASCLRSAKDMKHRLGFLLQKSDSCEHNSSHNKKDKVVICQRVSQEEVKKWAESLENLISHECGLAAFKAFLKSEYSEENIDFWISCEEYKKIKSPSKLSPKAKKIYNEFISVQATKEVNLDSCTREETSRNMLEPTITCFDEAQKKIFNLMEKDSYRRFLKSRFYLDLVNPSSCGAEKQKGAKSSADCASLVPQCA
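MLSMR compounds (23 nl, pin-transferred) preincubated 10 min at room temperature with a 500nM (2x) first reagent, then RGS4 at 900nM (2x) plus Transcreener GDP mix added; fluorescence polarization (620/688 nm) read before and after 90 min at 30 °C.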
KB-3-1 tox: qHTS assay for MDR1-selective chemotherapeutics: Primary screen using the parental adenocarcinoma cell KB-3-1; KB-3-1 viability, CellTiter-Glo ATP luminescence, 72 h; Potency, µM (highest dose often 46.1 µM), hits mostly cytotoxic; 400,000 compounds, 1.4% hits; further: on the % scale 0 is the no-effect control and ±100 the full control effect; nearly all actives have a fitted effect of over 60% in size
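Viability of parental KB-3-1 cells, measured by CellTiter-Glo luminescence, followed a 72 h incubation at 37 °C with pinned compounds in phenol-red-free DMEM containing 10% FBS.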
PTAP TSG101 blk: qHTS Assay for Iinhibitors of HIV-1 Budding by Blocking the Interaction of PTAP/TSG101; Tumor susceptibility gene 101 protein (Homo sapiens), Q99816; Fluorescence polarization, FITC-PTAP peptide / Tsg101 binding; Potency, µM (highest dose often 115 µM), for inactives: top-dose activity change, negative = inhibition, most hits filed as inhibitors; 340,000 tested, under 10 active; active means well fitted inhibition curve with a large enough effect in the main read-out, with a control signal flat, not every such curve was filed as active; inconclusive means small, poorly fitted or top-dose-only effect, or effect the other way, or a change in a side signal; inactive means no such curve, though single readings can be large or run the other way; further: % of control where 0% means no effect
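Steps: Tsg101 binding domain dispensed (10 uM final), compounds pinned in DMSO, FITC-labeled PTAP-motif peptide added (50 nM final); after 20 min binding at room temperature, polarization measured.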
* = called active by the depositor; i = inactive; ? = inconclusive; . = no result given; [ ] = another dose, or the depositor's remark. Only some compounds are listed: those with a hit (about 6.6% of all), similar ones and a draw of the others. Unless noted, the call rests on the fitted dose curve; in most records, active means well fitted curve in the direction sought with a large enough effect; inconclusive means small, poorly fitted or top-dose-only effect, or another doubt; inactive means no such curve, though single readings can be large; an effect the other way counts as inactive or inconclusive. Potency means the concentration at half of the fitted maximal effect.

SMILES	MCF10A rereplic	KB-V1 MDR tox	SW480 rerep	RGS4 inh	KB-3-1 tox	PTAP TSG101 blk
CC(=O)NS(=O)(=O)c1ccc(NC(=O)C(Sc2ccccc2)c2ccccc2)cc1 (stereo not given)	5%	?	-3%	18%	i	-6%
COc1ccc(-c2csc3ncnc(N4CCN(c5cccc(C)c5C)CC4)c23)cc1	19%	?	-2%	14%	i	0%
Cc1ccc(S(=O)(=O)/C=C\C#N)cc1	.	.	.	i	.	.
CN1CCN(CCCNC(=O)c2ccc(/C=C3\Sc4ccccc4N(Cc4ccccc4F)C3=O)cc2)CC1	16µM*	i	21µM*	-26%[56.9 µM]	i	1%
COc1ccc(Cl)cc1C(=O)NCc1ccco1	-5%	i	-18%	23%	i	-1%
OCC1(CO)COC(C(Cl)(Cl)Cl)OC1	0%	.	3%	.	.	.
COc1ccc(Br)cc1CN(C)CC(=O)Nc1ccccc1Cl	?	?	-17%	3%	i	0%
Cc1cccn2c(=O)c3cc(C(=O)NCC4CCCO4)c(=N)n(CCN4CCOCC4)c3nc12 (stereo not given)	15µM*	i	16µM*	-28%	i	-7%
Cc1ccc(-n2ncc3c(NCCC4=CCCCC4)ncnc32)cc1	.	i	.	-6%	i	.
O=C(NC(=S)N1CCN(c2ccc([N+](=O)[O-])cc2)CC1)c1ccccc1F	10%	21µM*	-2%	3%	i	2%
COc1ccc(CCNC(=S)Nc2ccc(C(C)C)cc2)cc1	?	23µM*	5%	21%	?	-1%
Cc1ccc2occ(CC(=O)N(Cc3ccc(Cl)cc3)C3CCS(=O)(=O)C3)c2c1 (stereo not given)	.	i	.	-1%	i	.
N#Cc1nc(-c2ccco2)oc1N1CCc2ccccc2C1	?	8.2µM*	10%	-19%	i	-5%
CCOc1ccc2c(c1)nc(SCC(=O)c1ccc(Br)s1)n2C	76%	18µM*	?	?	?	-3%
CSCCOC(=O)C1=C(C)NC(=O)NC1c1ccc2c(c1)OCO2 (stereo not given)	2%	i	1%	17%	i	2%
COc1ccc(-c2cc(C(=O)Nc3c(C)nn(Cc4ccc(Cl)cc4)c3C)no2)cc1	16µM*	?	?	-18%	i	-7%
CCOc1ccc(-c2nc(Cn3c(=O)cc(-c4ccccc4)c4c(C)nn(C)c43)c(C)o2)cc1OC	.	i	.	-11%	i	.
CCc1nc2ccccc2c(C(=O)OCC(=O)Nc2ccc(S(=O)(=O)N3CCOCC3)cc2)c1C	40%	i	7%[9.22 µM]	?	i	3%
Nc1cc(=O)[nH]c(SCc2csc(-c3ccccc3)n2)n1	?	16µM*	0%	-16%	?	-2%
COC(=O)C1=CN(c2ccc(C(C)(C)C)cc2)C(N)=C(C#N)C1c1ccc(OC)cc1 (stereo not given)	.	?	.	.	i	.
COC(=O)C1=CN(C2CCCCC2)C=C(C(=O)OC)C1c1ccc2c(c1)OCO2	13µM*	i	7.3µM*	16%	i	-1%
COc1cc(C(=O)Nc2ccc3oc(-c4cccnc4)nc3c2)cc(OC)c1OC	?	15µM*	-19%	-47%	i	0%
Cc1ccc(/C=C2/Sc3ccc(C(=O)NCCN4CCOCC4)cc3NC2=O)cc1	21µM*	i	5%	12%	i	0%
COc1ccccc1-c1cc(C(F)(F)F)nc(S(=O)(=O)CCCC(=O)NCc2ccc(F)cc2)n1	4.1µM*	i	?	-33%	?	-12%
